IMPase inh: membrane-permeable compound that blocks inositol monophosphatase; AID 901; P97697; inhibition (IP1 accumulation), % at 46.1 µM; 120,000 tested, under 10 active; CHO-M1 cells, IP1 accumulation, HTRF TR-FRET ratio; active = well fitted curve in the direction sought with a large enough effect in the signal ratio, not every such curve was filed as active; inconclusive = small, poorly fitted or top-dose-only effect, or a change in a side signal; inactive = no such curve, though single readings can be large or run the other way; the % refers to the signal ratio;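 note: cells stimulated with carbachol in lithium chloride buffer; plate controls were DMSO basal wells for no effect and reference inhibitor wells for full effect; higher means more IMPase inhibition seen as more IP1 and lower FRET ratio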
Target sequence (P97697 whole entry, looked up): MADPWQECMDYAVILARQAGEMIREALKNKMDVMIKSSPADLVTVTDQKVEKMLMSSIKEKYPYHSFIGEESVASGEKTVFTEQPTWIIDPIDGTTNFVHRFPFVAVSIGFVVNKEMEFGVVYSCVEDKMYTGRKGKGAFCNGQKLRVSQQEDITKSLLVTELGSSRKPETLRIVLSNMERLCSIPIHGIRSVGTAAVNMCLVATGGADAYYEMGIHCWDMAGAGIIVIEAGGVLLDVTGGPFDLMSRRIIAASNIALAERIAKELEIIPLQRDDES
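In this qHTS, compounds (final up to 46 uM) act on CHO-M1 cells that are then activated through the M1 receptor with carbachol, in pH 7.4 buffer containing 50 mM LiCl, for 30 min. IP1 accumulation is quantified by the IP-One immunoassay.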
p53ts 39C kill: p53ts cell cytotoxicity, nonpermissive temperature; 1.5% of 130,000 active; H1299-p53A138V viability at 39C, ATP luminescence, 24 h; Potency, µM (doses to about 46.1 µM), inactives show top-dose activity change, negative = cell killing, usual class: cytotoxic; note: potency is the fitted concentration of half-maximal effect; % is set by controls: 0 for no effect and ±100 for the full control effect; nearly all actives have a fitted effect of over 55% in size
Imprint erasure: induces erasure of genomic imprints in mouse ES cells; Potency, µM (series often up to 60.7 µM), for the others: at the highest dose activity change, positive = activation, actives largely listed as activators; 0.02% of 110,000 active; mouse ES Peg3-LacZ reporter, beta-gal luminescence, 40 h; note: potency is the fitted concentration of half-maximal effect
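Each well holds 300 Peg3LacZ-Neo (maternal) female ES cells incubated 40 h at 37C, 5% CO2. LacZ is measured by BetaGlo luminescence, with AC50 and maximum efficacy derived from dose-response curves.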
p53ts 32C tox: kills p53ts cells at the permissive temperature; H1299-p53A138V at 32C, ATP luminescence viability, 24 h; Potency, µM (doses to about 46.1 µM), without a hit: top-dose activity change, negative = cytotoxicity, hits mostly cytotoxic; 0.93% of 130,000 active; AID 924;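 note: potency is the fitted concentration of half-maximal effect; 0% = DMSO and -100% = full killing by reference compound; nearly all actives have a fitted effect of over 55% in size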
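Viability by ATPlite luminescence after 24 h compound treatment (up to 46 uM) at the permissive 32C. Cells are H1299 carrying p53 A138V. Scale runs from DMSO basal to 100 uM tamoxifen as full kill; AC50 from Hill fits.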
Luciferase inh: firefly luciferase inhibition. P08659. purified firefly luciferase, luminescence, 8 min. 2.2% of 72,000 active. Potency, µM (titrated, usually from 57.1 µM), for the others: at the highest dose activity change, negative = inhibition, actives largely listed as inhibitors; note: potency is the fitted concentration of half-maximal effect; % is set by controls: 0 for no effect and ±100 for the full control effect; nearly all actives have a fitted effect of over 40% in size
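Compounds were tested as concentration series (qHTS) against purified P. pyralis luciferase with luciferin and 10 uM ATP in 50 mM imidazole pH 7.2, 50 mM KCl, 7 mM MgCl2, 0.01% Tween 20, 0.05% BSA. Luminescence was read after 8 min at ambient temperature.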
IkB sig inh: IkB pathway inhibition in ABC-DLBCL cells; ABC-DLBCL IkBa-CBG/CBR dual luciferase ratio, 4 h; response scale: scaled: untreated 0%, proteasome inhibitor 100%; Potency, µM (doses to about 57.1 µM), inactives show at the top dose IkBa stabilization activation; 0.04% of 110,000 active; AID 445; active = well fitted curve in the direction sought with a large enough effect in the signal ratio, not every such curve was filed as active; inconclusive = small, poorly fitted or top-dose-only effect, or a change in a side signal; the % refers to the signal ratio;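 note: potency is the fitted concentration of half-maximal effect; the direction sought is a rising ratio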
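Luminescence ratio of IκBα-fused green versus native red beetle luciferase in OCI-Ly3 cells, 4 h post-doxycycline with compound; red signal alone, scaled from basal (0%) to zero light (-100%), flagged nonspecific or cytotoxic effects.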
* hit, by the source's call; ? = inconclusive; . = no result shown; [ ] = another dose, or the depositor's remark. This is one part of a sample in which hits are shown more often than they occur. Unless noted, calls come from the whole dose curve; as a rule, active = well fitted curve in the direction sought with a large enough effect; inconclusive = small, poorly fitted or top-dose-only effect, or another doubt; inactive = no such curve, though single readings can be large; an effect the other way counts as inactive or inconclusive.

SMILES | IMPase inh | p53ts 39C kill | Imprint erasure | p53ts 32C tox | Luciferase inh | IkB sig inh
Cc1nn(C(C)C(=O)NC2CCC(C)CC2)c(=O)c2c1sc1ccccc12 (stereo unspecified) | . | 10µM* | -30%[10.9 µM] | 11µM* | . | ?
c1ccc2c(c1)CCN(c1nc3cc4c(cc3s1)OCCO4)C2 | ? | 2µM* | -81% | 1.6µM* | 0.32µM* | ?
Cc1cccc(-n2ncc3c(N4CCCCCC4)ncnc32)c1 | . | 4µM* | -19%[10.9 µM] | ? | . | ?
COC(=O)[C@H](C)NC(=O)[C@@H](C)CO | . | 1%[9.22 µM] | . | 1%[9.22 µM] | 2%[11.4 µM] | .
CCCCC[C@H](CC(=O)NO)C(=O)N[C@@H](C(=O)N1CCC[C@H]1CO)C(C)C | 8 | 9% | . | 14% | -2% | 6%
Cc1ccc(C2c3c(-c4cc(C)ccc4O)n[nH]c3C(=O)N2Cc2ccco2)cc1 (stereo unspecified) | . | 25µM* | -6%[10.9 µM] | ? | . | ?
O=C(Nc1ccc(F)c(F)c1)c1ccc2c(c1)OCO2 | -8 | -18% | -71% | -25% | ? | 8%
CCOc1ccc2nc(N3CCCCCC3)sc2c1 | -8 | -14% | -42% | ? | 13µM* | 5%
CC(C)c1nnc(NC(=O)c2nc(SCc3ccc(F)cc3)ncc2Cl)s1 | . | -20% | -11%[10.9 µM] | -3% | . | 6%
O=C(Cn1cc(S(=O)(=O)Cc2cccc(Cl)c2)c2ccccc21)Nc1ccccc1C(F)(F)F | . | . | . | -6% | . | .
O=C(Nc1ccc2c(c1)OCCO2)c1ccco1 | 2 | 13µM* | -87% | 16µM* | 10µM* | 3%
CCc1ccc(NC(=O)CSc2ccc(-c3sc(-c4ccccc4)nc3C)nn2)cc1 | . | -18% | -10%[10.9 µM] | 0% | . | ?
O=C(/C(C=Nc1ccc(Br)cc1)=C(/O)c1ccco1)C(F)(F)F | 16 | 11µM* | . | 11µM* | . | .
CCOCc1cc(CN2CCN(c3cccc(Cl)c3)CC2)c(O)c2ncccc12 | . | 3.2µM* | ? | -7% | . | 23%
O=C(COc1ccc(Cl)cc1)NCC(c1ccco1)S(=O)(=O)c1ccc(F)cc1 (stereo unspecified) | . | -1% | 29%[10.9 µM] | 5% | . | ?
O=C(Nc1nsc(-c2ccccc2)n1)c1cccs1 | -3 | 5µM* | -76% | 4µM* | 5µM* | ?
COc1ccc(-c2coc3cc(OC)cc(O)c3c2=O)cc1 | -22 | . | . | . | . | .
CC(C)C[C@@H](CC(=O)N[C@@H](CCCN)CC(=O)N[C@@H]1CCCC[C@H]1C(=O)N[C@H](CC(=O)N[C@@H](CCC(=O)O)CC(=O)O)Cc1c[nH]c2ccccc12)NC(=O)[C@@H]1CCCC[C@H]1N | . | . | . | . | . | -2%
O=C(NCc1ccco1)c1cc(-c2ccc3c(c2)OCO3)on1 | 8 | -30% | -54% | -16% | -8% | 1%
Nc1ccc(-c2nc3ccc(-c4nc5ccc(N)cc5[nH]4)cc3[nH]2)cc1 | ? | 11% | 2% | -14% | . | .
CCc1ccc(NC(=O)Nc2ccccc2OCc2cc(=O)n3ccccc3n2)cc1 | . | 3.2µM* | -10%[10.9 µM] | ? | . | ?
COc1ccc(Cl)cc1NC(=O)CSc1nnc2[nH]c(=O)cc(-c3ccccc3)n12 | . | 3.2µM* | -4%[10.9 µM] | ? | . | ?
CCOc1ccc2nc(-c3ccccc3)[nH]c2c1 | -19 | 5µM* | -88% | 6.3µM* | 3.2µM* | ?
CCOC(=O)CC(NC(=O)c1cc2c(=O)n3cccc(C)c3nc2s1)c1ccc(OCC)c(OC)c1 (stereo unspecified) | . | -15% | 7%[10.9 µM] | 4% | . | 0%
CNC[C@@H](SC)c1ccc(O)c(O)c1 | . | -3%[9.22 µM] | -18%[10.9 µM] | 1%[9.22 µM] | -8%[11.4 µM] | 1%[11.4 µM]
SMILES | IMPase inh | p53ts 39C kill | Imprint erasure | p53ts 32C tox | Luciferase inh | IkB sig inh
C=C(CO)[C@H]1Cc2c(ccc3c2O[C@H]2COc4cc(OC)c(OC)cc4[C@@H]2C3=O)O1 | . | . | . | . | 1%[11.4 µM] | 9%[11.4 µM]
O=C(N/N=C\c1ccc2c(c1)CCC2)c1ccccc1O | . | -25%[9.22 µM] | -4%[10.9 µM] | ? | 3.2µM* | ?
O=C1CN(C(=O)COC(=O)CCC(=O)c2ccc3c(c2)OCCO3)c2ccccc2N1 | 14 | -2% | -4% | -3% | 20µM* | 0%
CC1(C)S[C@@H]2[C@H](NC(=O)[C@@H](N)c3ccccc3)C(=O)N2[C@H]1C(=O)O[C@H]1OC(=O)c2ccccc21 | 2[20.6 µM] | 10%[20.6 µM] | -6%[16.8 µM] | 6%[20.6 µM] | -1%[25.5 µM] | 7%[25.6 µM]
CC(Oc1ccc(Br)cc1)C(=O)NCc1cccnc1 (stereo unspecified) | . | 0% | . | 1% | . | .
Cn1c(-c2ccc(C(C)(C)C)cc2)n[nH]c1=S | 13 | -23% | -37% | -25% | -4% | 0%
O=C(O)c1cc(S(=O)(=O)Nc2ccc(O)cc2)ccc1Cl | . | 12% | . | 6% | . | .
C[C@@]12C=CC(=O)C=C1CC[C@@H]1C2=CC[C@]2(C)[C@@H]1CC[C@H]2C(=O)CN1CCN(c2cc(N3CCCC3)nc(N3CCCC3)n2)CC1 | 11 | 23% | . | 2% | 1% | 10%
CCNc1nc(-c2ccc(Cl)cc2)cs1 | ? | -28% | -32% | -11% | 13µM* | ?
Nc1cccc(-c2nc3ccccc3[nH]2)c1 | -14 | ? | -80% | ? | 13µM* | 8%
CCCCN1C(=O)c2[nH]nc(-c3ccccc3O)c2C1c1ccc(C(C)(C)C)cc1 (stereo unspecified) | . | 13µM* | 25%[10.9 µM] | ? | . | ?
O=C(Nc1ccc2oc(-c3ccccc3F)nc2c1)c1ccc2c(c1)OCCO2 | 10 | -29% | -24% | 13µM* | -29% | ?
CC(C)(N)CO[C@H]1C[C@H]2CC[C@@]1(C)C2(C)C | . | -2%[9.22 µM] | -4%[10.9 µM] | 1%[9.22 µM] | 2%[11.4 µM] | -1%[11.4 µM]
CCN(CC)S(=O)(=O)c1cccc(-c2cn3cc(C)ccc3n2)c1 | 1 | . | . | . | . | .
Cn1c(O)c(N=N/C(=N/c2ccccn2)c2ccccn2)c2cc(Br)ccc21 | . | -30% | . | -13% | . | .
CCCn1c(/C=C/c2ccccc2)nc2ccccc21 | 8 | 10µM* | -28%[10.9 µM] | 13µM* | . | -1%
Cc1c(C(=O)Nc2ccc(-c3nnc4n3CCCCC4)cc2)oc2c1ccc1ccccc12 | 13 | -25% | . | 1µM* | . | .
CCN(CC)CCOC(=O)c1ccc(NC(=O)c2nn(-c3ccc(C)cc3)c(=O)c3c2c2ccccc2n3C)cc1 | . | 4µM* | -31%[10.9 µM] | 4µM* | . | ?
Cc1ccc(Cl)cc1NC(=O)CSc1ccc(C(=O)O)cn1 | . | -8% | 29%[10.9 µM] | -8% | . | 0%
CCC(=O)N1CCc2cc(Br)cc(S(=O)(=O)CCC(=O)NCc3ccc(F)cc3)c21 | . | -5% | 9%[10.9 µM] | -4% | . | 0%
COC(=O)C1=C(C)NC(C)=C([N+](=O)[O-])[C@@H]1c1ccccc1C(F)(F)F | -2 | -6% | 0% | 12% | 4µM* | ?
